# According to PubChem BioAssay:
# Active and inactive are the calls of the source. Unless noted, how the calls were made is not given here.
# Columns and labels:
# [1] = compound effects on lung adenocarcinoma cell viability – A549, calcein-AM fluorescence, 48 h, basal, profiling panel (AID 1162); conditions: higher = more signal; further: test concentration not given here
# [2] = compound effects on differentiated 3T3-L1 adipocyte viability – cell-based, 3T3-L1 adipocytes, calcein-AM fluorescence, 48 h, basal, profiling panel (AID 1163); conditions: 3T3-L1 adipocytes viability, higher = more signal; further: test concentration not given here
# [3] = compound effects on hepatocellular carcinoma cell viability – HepG2, calcein-AM fluorescence, 48 h, basal, profiling panel (AID 1164); conditions: higher = more signal; further: test concentration not given here
# [4] = compound effects on multiple myeloma cell viability – MM1S, calcein-AM fluorescence, 48 h, basal, profiling panel (AID 1165); conditions: higher = more signal; further: test concentration not given here
# [5] = calcein-AM signal in unstimulated myeloma cells – cell-based, calcein-AM fluorescence, 48 h, PK04 Diversity Set, profiling panel (AID 1166); conditions: RPMI8226 myeloma viability, higher = more signal;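 further: cells grown under basal conditions without added stimulus; test concentration not given here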
# [6] = JC-1 mitochondrial signal, unstimulated HepG2 cells – cell-based, JC-1 fluorescence, 24 h, 100 nL compound, profiling panel (AID 1167); conditions: HepG2 mitochondrial potential, higher = more signal; further: test concentration not given here
# [7] = JC-1 mitochondrial signal, unstimulated adipocytes – cell-based, JC-1 fluorescence, 3T3-L1 adipocytes, 24 h, 100 nL compound, profiling panel (AID 1168); conditions: JC-1 mitochondrial fluorescence, higher = more signal, called active from +8 up or from −8 down; further: test concentration not given here
# [8] = JC-1 mitochondrial signal, unstimulated myeloma cells – cell-based, JC-1 fluorescence, RPMI8226, 24 h, 100 nL compound, profiling panel (AID 1169); conditions: JC-1 mitochondrial potential fluorescence, higher = more signal; further: test concentration not given here
# [9] = JC-1 mitochondrial signal, unstimulated MM1S myeloma – cell-based, JC-1 fluorescence, 24 h, 100 nL compound, profiling panel (AID 1170); conditions: MM1S mitochondrial potential, higher = more signal; further: test concentration not given here
# [10] = resazurin metabolic signal in A549 cells – cell-based, resazurin fluorescence, 24 h, PK04 Diversity Set, profiling panel (AID 1171); conditions: A549 viability, higher = more signal, called active from +8 up or from −8 down; further: test concentration not given here
# [11] = resazurin metabolic signal in HepG2 cells – cell-based, resazurin fluorescence, 24 h, PK04 Diversity Set, profiling panel (AID 1172); conditions: HepG2 viability, higher = more signal; further: test concentration not given here
# [12] = budding yeast growth changes without added modifier – OD600, strain BY4716, 24 h, basal condition, primary screen (AID 1173); conditions: S. cerevisiae BY4716 growth, OD600, 24 h; higher = more signal, called active from +8 up or from −8 down
# [13] = viability profiling in MM1S myeloma cells – cell-based, resazurin fluorescence, basal, 24 h, PK04 Diversity Set, profiling panel (AID 1174); conditions: higher = more signal, called active from +8 up or from −8 down; further: test concentration not given here
# [14] = biological target: Dihydroorotate dehydrogenase (quinone), mitochondrial (Plasmodium falciparum (isolate 3D7)) (UniProt Q08210); experiment: inhibition of P. falciparum DHODH – biochemical, C-terminal His tag, absorbance 600 nm, primary screen (AID 1175); conditions: PfDHODH enzyme, DCIP absorbance 600 nm; higher = more signal, called active from +8 up or from −8 down;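 further: recombinant parasite enzyme with a five histidine tag at its C terminus; test concentration not given here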
# [15] = inhibition of PAO1 biofilm formation – strain PAO1, LB-PBS medium, absorbance 600 nm, primary screen (AID 1176); further: test concentration not given here; conditions: P. aeruginosa PAO1 growth/biofilm, A600, 12 h; higher = more signal
# [16] = growth modulation of vineyard yeast isolate – strain RM11-1a, OD600, basal, 24 h, primary screen (AID 1177);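 further: cultures grown under basal conditions with no added stressor; test concentration not given here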; conditions: S. cerevisiae RM11-1a growth, OD600, 24 h; higher = more signal, called active from +8 up or from −8 down
# [17] = growth of efflux-deficient E. coli DRC39 – strain DRC39, OD650, 24 h, E. coli filamentation inducers, primary screen (AID 1178);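 further: growth measured as culture turbidity by optical density at 650 nm; test concentration not given here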; conditions: E. coli DRC39 acrAB, higher = more signal, called active from +8 up or from −8 down
# [18] = growth of efflux-deficient E. coli DRC39 – strain DRC39, OD650, 48 h, E. coli filamentation inducers, primary screen (AID 1179);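 further: screen aims at cell division blockers that make cells filament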; conditions: E. coli DRC39 delta-acrAB growth, higher = more signal, called active from +8 up or from −8 down
# [19] = viability profiling in RPMI8226 myeloma cells – cell-based, resazurin fluorescence, basal, 24 h, PK04 Diversity Set, profiling panel (AID 1180); conditions: higher = more signal;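 further: RPMI8826 multiple myeloma cell line at 5000 cells per well; test concentration not given here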
# [20] = biological target: E3 ubiquitin-protein ligase XIAP (Homo sapiens) (UniProt P98170); experiment: small molecules binding XIAP protein – biophysical, small-molecule microarray, fluorescence 635 nm, primary screen (AID 1181); conditions: higher = more signal;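 further: score merges 667 nm emission and signal to noise over triplicate slides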
# E3 ubiquitin-protein ligase XIAP (Homo sapiens), sequence (P98170 whole entry, looked up): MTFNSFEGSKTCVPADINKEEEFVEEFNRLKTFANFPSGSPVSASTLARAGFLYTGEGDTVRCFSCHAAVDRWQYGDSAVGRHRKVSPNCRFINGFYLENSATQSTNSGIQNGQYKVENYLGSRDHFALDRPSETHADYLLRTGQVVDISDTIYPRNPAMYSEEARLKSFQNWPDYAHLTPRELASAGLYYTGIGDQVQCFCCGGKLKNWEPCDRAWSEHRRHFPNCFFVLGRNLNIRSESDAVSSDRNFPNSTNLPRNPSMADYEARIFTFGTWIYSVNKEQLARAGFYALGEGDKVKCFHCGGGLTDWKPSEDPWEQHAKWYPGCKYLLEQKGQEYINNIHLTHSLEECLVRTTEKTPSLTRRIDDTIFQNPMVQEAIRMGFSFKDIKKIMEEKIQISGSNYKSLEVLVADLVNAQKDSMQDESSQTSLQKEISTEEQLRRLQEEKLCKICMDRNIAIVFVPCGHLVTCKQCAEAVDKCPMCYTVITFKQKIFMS
# Dihydroorotate dehydrogenase (quinone), mitochondrial (Plasmodium falciparum (isolate 3D7)), sequence (Q08210 whole entry, looked up): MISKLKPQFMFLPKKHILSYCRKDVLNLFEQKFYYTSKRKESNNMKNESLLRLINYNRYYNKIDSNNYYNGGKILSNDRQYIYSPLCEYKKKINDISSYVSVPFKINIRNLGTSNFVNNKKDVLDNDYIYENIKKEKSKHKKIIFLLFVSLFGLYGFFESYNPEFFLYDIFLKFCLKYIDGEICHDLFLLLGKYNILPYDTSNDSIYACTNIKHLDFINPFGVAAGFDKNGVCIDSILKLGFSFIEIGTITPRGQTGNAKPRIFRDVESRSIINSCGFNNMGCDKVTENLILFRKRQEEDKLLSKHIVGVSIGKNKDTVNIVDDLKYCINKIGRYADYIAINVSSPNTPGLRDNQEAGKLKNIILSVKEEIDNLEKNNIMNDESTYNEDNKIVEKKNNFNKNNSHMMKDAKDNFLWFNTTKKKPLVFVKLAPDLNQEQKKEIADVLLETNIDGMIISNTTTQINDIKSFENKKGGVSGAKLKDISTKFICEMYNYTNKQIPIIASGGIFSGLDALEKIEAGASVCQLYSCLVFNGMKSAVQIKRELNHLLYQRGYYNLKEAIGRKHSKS
smiles,measurement,setting,value
O[C@@H](Cc1ccccc1)[C@@H](/C=C/C1CC1)N(CC#Cc1ccccc1)Cc1cccc(Cl)c1,z-score,[1],0.136
same,z-score,[2],-0.166
same,z-score,[3],0.891
same,z-score,[4],-0.217
same,z-score,[5],-0.0958
same,z-score,[6],-0.549
same,z-score,[7],0.274 (inactive)
same,z-score,[8],0.256
same,z-score,[9],-1.16
same,z-score,[10],2.89 (inactive)
same,z-score,[11],2.5
same,z-score,[12],0.465 (inactive)
same,z-score,[13],1.61 (inactive)
same,composite z-score,[14],-0.312 (inactive)
same,z-score,[15],-0.131 (inactive)
same,z-score,[16],0.438 (inactive)
same,z-score,[17],0.839 (inactive)
same,z-score,[18],1.01 (inactive)
same,z-score,[19],2.06
same,composite z-score,[20],-0.0931
O=C1OCC=C[C@H]2OC34C=CCN(c5ccc(Cl)cc5)C(=O)[C@H]3N(CCO)C(=O)[C@@H]4[C@@H]12 (stereo not given in full),z-score,[1],0.667
same,z-score,[2],0.0916
same,z-score,[3],0.781
same,z-score,[4],0.0654
same,z-score,[5],0.714
same,z-score,[6],-0.365
same,z-score,[7],-0.803 (inactive)
same,z-score,[8],0.0649
same,z-score,[9],0.596
same,z-score,[10],-0.27 (inactive)
same,z-score,[11],-0.222
same,z-score,[12],0.52 (inactive)
same,z-score,[13],0.296 (inactive)
same,composite z-score,[14],0.198 (inactive)
same,z-score,[15],-0.401 (inactive)
same,z-score,[16],0.568 (inactive)
same,z-score,[17],0.973 (inactive)
same,z-score,[18],1 (inactive)
same,z-score,[19],0.825
same,composite z-score,[20],-0.22
[N-]=[N+]=Nc1ccccc1[C@H]1OC(c2ccc(OCCCO)cc2)=N[C@@]1(CCS(=O)(=O)c1ccccc1)C(=O)NCCN1CCOCC1,z-score,[1],0.101
same,z-score,[2],-0.223
same,z-score,[3],0.0355
same,z-score,[4],-0.387
same,z-score,[5],-0.161
same,z-score,[6],0.816
same,z-score,[7],-0.374 (inactive)
same,z-score,[8],0.184
same,z-score,[9],-0.691
same,z-score,[10],1.22 (inactive)
same,z-score,[11],0.3
same,z-score,[12],-0.378 (inactive)
same,z-score,[13],0.131 (inactive)
same,composite z-score,[14],0.467 (inactive)
same,z-score,[15],0.537 (inactive)
same,z-score,[16],0.0557 (inactive)
same,z-score,[17],-0.259 (inactive)
same,z-score,[18],-0.264 (inactive)
same,z-score,[19],0.291
same,composite z-score,[20],0.177
C=C(/C(=C/C[C@H](OC(=O)c1ccncc1)c1ccc(CO)o1)c1cc(C(=O)OC)ccc1OC)C(C)C,z-score,[1],-0.762
same,z-score,[2],-0.0308
same,z-score,[3],-1.15
same,z-score,[4],-1.26
same,z-score,[5],-0.524
same,z-score,[6],-0.133
same,z-score,[7],-1.63 (inactive)
same,z-score,[8],-0.324
same,z-score,[9],-0.251
same,z-score,[10],-0.18 (inactive)
same,z-score,[11],-0.154
same,z-score,[12],-0.368 (inactive)
same,z-score,[13],-0.797 (inactive)
same,composite z-score,[14],-0.913 (inactive)
same,z-score,[15],1.38 (inactive)
same,z-score,[16],0.112 (inactive)
same,z-score,[17],-0.825 (inactive)
same,z-score,[18],-0.655 (inactive)
same,z-score,[19],-0.9
same,composite z-score,[20],-0.124
O=C1C=C(c2ccccc2)C(=O)c2ccc([C@H]3Oc4ccccc4S(=O)(=O)N4CCC[C@@H]34)cc21,z-score,[1],-0.309
same,z-score,[2],-0.319
same,z-score,[3],-1.07
same,z-score,[4],-3.23
same,z-score,[5],-4.03
same,z-score,[6],-3.82
same,z-score,[7],-1.83 (inactive)
same,z-score,[8],-1.23
same,z-score,[9],-2.69
same,z-score,[10],-0.602 (inactive)
same,z-score,[11],-0.337
same,z-score,[12],-18.1 (active)
same,z-score,[13],-8.07 (active)
same,composite z-score,[14],-5.82 (inactive)
same,z-score,[15],0.649 (inactive)
same,z-score,[16],-0.801 (inactive)
same,z-score,[17],1.81 (inactive)
same,z-score,[18],0.587 (inactive)
same,z-score,[19],-5.86
same,composite z-score,[20],-0.31
COC(=O)CCCCCCC(=O)Nc1ccc(NC(=O)CCCC[P+](c2ccccc2)(c2ccccc2)c2ccccc2)cc1,z-score,[1],-0.0008
same,z-score,[2],-0.297
same,z-score,[3],0.67
same,z-score,[4],0.134
same,z-score,[5],-0.268
same,z-score,[6],1.58
same,z-score,[7],1.03 (inactive)
same,z-score,[8],-0.176
same,z-score,[9],-1.46
same,z-score,[10],1.1 (inactive)
same,z-score,[11],1.45
same,z-score,[12],-1.95 (inactive)
same,z-score,[13],0.687 (inactive)
same,composite z-score,[14],-1.77 (inactive)
same,z-score,[15],-1.01 (inactive)
same,z-score,[16],1.68 (inactive)
same,z-score,[17],-17.1 (active)
same,z-score,[18],-5.78 (inactive)
same,z-score,[19],0.347
same,composite z-score,[20],-0.127
COc1ccc(CCNC(=O)[C@@]2(Sc3ccc(C)cc3)CC(=O)N(C3Cc4ccccc4C3)[C@@H]2c2ccc(CO)cc2)cc1,z-score,[1],-0.342
same,z-score,[2],0.67
same,z-score,[3],-1.16
same,z-score,[4],-0.729
same,z-score,[5],-1.35
same,z-score,[6],-0.114
same,z-score,[7],-0.775 (inactive)
same,z-score,[8],-0.608
same,z-score,[9],-0.885
same,z-score,[10],0.358 (inactive)
same,z-score,[11],0.115
same,z-score,[12],0.293 (inactive)
same,z-score,[13],-1.13 (inactive)
same,composite z-score,[14],-0.396 (inactive)
same,z-score,[15],0.31 (inactive)
same,z-score,[16],-0.255 (inactive)
same,z-score,[17],0.514 (inactive)
same,z-score,[18],0.005 (inactive)
same,z-score,[19],0.136
same,composite z-score,[20],2.04
C=CCN1C(=O)[C@@]2(O[C@@H](CCn3cc([C@H](O)c4ccccc4)nn3)[C@H]([Si](C)(C)c3ccc(OC)cc3)[C@H]2C)c2cc(N3CCC3=O)ccc21,z-score,[1],0.36
same,z-score,[2],0.977
same,z-score,[3],0.0404
same,z-score,[4],-1.12
same,z-score,[5],-2.81
same,z-score,[6],2.18
same,z-score,[7],0.385 (inactive)
same,z-score,[8],-1.01
same,z-score,[9],0.219
same,z-score,[10],-1.35 (inactive)
same,z-score,[11],-0.721
same,z-score,[12],0.869 (inactive)
same,z-score,[13],-1.14 (inactive)
same,composite z-score,[14],0.936 (inactive)
same,z-score,[15],1.25 (inactive)
same,z-score,[16],2.39 (inactive)
same,z-score,[17],0.397 (inactive)
same,z-score,[18],0.477 (inactive)
same,z-score,[19],-1.09
same,composite z-score,[20],-0.153
